The list is not random: actives were taken first. Their share in the collection is about 7.6%.
Cav32 inh – blocks human Cav3.2 T-type calcium channel. B-score at 10 µM. AID 449739. hit rate 4% among 100,000. Cav3.2-expressing cells, Fluo-4 calcium fluorescence FDSS; hits give low values. O95180;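 active = single-dose well whose peak fluorescence ratio is a statistical outlier from its plate by either plate-standardised score or position-corrected B-score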
Target sequence (O95180 whole entry, looked up): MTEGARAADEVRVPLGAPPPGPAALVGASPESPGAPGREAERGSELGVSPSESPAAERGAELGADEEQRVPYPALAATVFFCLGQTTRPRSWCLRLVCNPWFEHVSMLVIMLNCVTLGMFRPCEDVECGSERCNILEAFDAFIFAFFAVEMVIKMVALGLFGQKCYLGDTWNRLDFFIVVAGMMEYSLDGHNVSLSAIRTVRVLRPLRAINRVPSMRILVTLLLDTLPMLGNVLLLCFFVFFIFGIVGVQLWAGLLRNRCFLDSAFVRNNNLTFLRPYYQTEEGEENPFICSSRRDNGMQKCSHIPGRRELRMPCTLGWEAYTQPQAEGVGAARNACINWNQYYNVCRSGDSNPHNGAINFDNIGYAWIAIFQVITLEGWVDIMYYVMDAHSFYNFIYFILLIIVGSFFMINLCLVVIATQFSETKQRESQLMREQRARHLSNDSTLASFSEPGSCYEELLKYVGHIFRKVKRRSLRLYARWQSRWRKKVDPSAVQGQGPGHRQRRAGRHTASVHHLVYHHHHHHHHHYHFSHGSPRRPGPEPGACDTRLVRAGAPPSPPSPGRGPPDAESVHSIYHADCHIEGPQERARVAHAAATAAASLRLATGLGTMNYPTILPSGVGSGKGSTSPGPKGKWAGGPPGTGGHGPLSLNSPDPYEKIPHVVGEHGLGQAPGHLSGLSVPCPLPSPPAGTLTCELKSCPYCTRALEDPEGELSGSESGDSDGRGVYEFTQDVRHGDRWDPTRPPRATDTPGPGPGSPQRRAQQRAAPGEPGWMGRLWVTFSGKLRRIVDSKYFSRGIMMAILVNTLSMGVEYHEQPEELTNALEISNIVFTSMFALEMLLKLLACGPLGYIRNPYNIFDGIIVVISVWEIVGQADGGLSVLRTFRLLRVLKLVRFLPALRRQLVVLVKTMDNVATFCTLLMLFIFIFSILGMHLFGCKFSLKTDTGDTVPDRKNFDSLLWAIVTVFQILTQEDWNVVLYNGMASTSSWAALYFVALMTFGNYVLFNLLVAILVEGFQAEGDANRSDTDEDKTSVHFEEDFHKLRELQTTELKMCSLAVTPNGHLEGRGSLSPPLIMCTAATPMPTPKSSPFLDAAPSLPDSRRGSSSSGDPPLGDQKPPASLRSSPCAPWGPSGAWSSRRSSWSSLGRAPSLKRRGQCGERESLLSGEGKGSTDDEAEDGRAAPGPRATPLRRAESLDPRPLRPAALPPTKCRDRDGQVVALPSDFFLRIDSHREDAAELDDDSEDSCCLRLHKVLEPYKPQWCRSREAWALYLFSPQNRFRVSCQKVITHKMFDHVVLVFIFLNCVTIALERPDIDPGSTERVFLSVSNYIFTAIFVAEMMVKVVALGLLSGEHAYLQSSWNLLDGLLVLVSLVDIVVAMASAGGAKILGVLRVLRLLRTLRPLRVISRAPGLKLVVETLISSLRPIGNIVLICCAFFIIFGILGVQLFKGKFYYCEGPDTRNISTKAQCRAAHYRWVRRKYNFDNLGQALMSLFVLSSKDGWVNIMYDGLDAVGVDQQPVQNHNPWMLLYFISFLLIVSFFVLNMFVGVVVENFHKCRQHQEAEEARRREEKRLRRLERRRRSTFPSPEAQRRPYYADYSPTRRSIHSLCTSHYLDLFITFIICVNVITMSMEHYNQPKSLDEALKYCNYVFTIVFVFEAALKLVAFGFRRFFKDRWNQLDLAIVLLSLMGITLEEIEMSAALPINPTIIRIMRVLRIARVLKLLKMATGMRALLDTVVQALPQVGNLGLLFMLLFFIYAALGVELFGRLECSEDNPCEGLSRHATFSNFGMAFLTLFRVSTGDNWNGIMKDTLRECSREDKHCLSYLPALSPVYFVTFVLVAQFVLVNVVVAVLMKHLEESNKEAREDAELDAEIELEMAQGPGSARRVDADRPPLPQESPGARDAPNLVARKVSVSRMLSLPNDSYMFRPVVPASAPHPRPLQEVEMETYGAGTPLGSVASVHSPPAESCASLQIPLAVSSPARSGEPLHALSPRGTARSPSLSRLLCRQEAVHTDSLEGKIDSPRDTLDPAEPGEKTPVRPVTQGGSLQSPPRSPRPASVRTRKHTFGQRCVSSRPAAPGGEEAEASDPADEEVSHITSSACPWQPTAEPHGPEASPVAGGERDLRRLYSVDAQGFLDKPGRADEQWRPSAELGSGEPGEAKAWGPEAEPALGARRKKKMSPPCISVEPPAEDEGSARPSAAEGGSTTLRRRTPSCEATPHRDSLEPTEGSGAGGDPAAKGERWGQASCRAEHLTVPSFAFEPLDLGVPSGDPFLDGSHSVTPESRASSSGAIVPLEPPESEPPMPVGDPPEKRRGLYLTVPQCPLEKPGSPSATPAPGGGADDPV
M1 antag – antagonists of rat M1 muscarinic receptor | CHO-M1 cells, Fluo-4 calcium, ACh EC80 antagonist mode; hits give low values | B-score at 10 µM | AID 628 | hit rate 3.4% among 64,000;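 active = calcium fluorescence response, raw or row-and-column corrected B-score, differing from the plate sample mean either way at a set confidence level, mostly lower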
M1 agonist – activates the M1 muscarinic receptor; B-score at 10 µM; CHO-M1 cells, Fluo-4 calcium fluorescence, agonist mode; hits give high values; hit rate 3% among 64,000;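 active = fluorescence rise, raw or as B-score row- and column-corrected plate score, outside the 99.7% band of its plate's samples, either direction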
PLAP act – activators of human placental alkaline phosphatase | activation fold at 20 µM | P05187 | AID 696 | purified PLAP enzyme, luminescent substrate read-out; hits give high values | hit rate 1.2% among 96,000; in the data active = activation fold above about 2
M1 antag confirm – M1 muscarinic receptor (rat) antagonism, confirmed. shares compounds with M1 antag. CHO-M1 cells, Fluo-4 calcium, ACh EC80 antagonism; hits give low values. calcium response (max-min fluorescence) at 10 µM. hit rate 43% among 1,700;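 active = calcium response below the same-plate mean of wells given acetylcholine alone at its 80%-effect dose, minus 3 SD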;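 also: raw fluorescence intensity difference in arbitrary instrument units and not normalized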
mGluR4 antag – selectivity test for M1 antagonists: human mGluR4 receptor; shares compounds with M1 antag; fluorescence response (max-min) at 10 µM; CHO-mGluR4 calcium flux, Fluo-4 fluorescence, glutamate EC80; hits give low values; AID 678; hit rate 0.9% among 1,700;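 active = fluorescence response below the plate's average for near-maximal glutamate wells, less 3 SD of those wells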;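 also: raw unnormalized fluorescence span taken in the window right after glutamate addition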
* = called active by the depositor; . = no result shown.

SMILES	Cav32 inh	M1 antag	M1 agonist	PLAP act	M1 antag confirm	mGluR4 antag
CCOCCCn1c(=S)[nH]c2cc3c(cc2c1=O)OCO3	.	-0.7	0.33	1.2	.	.
C=C(C)Cn1c(SCC)nc2ccccc2c1=O	-3.8	-4.1*	0.4	1	566	200
COCCn1c(=N)c(C(=O)NCCc2ccccc2)cc2c(=O)n3cccc(C)c3nc21	0.26	-4.7*	-0.082	.	194*	236
CSc1cc(C)n(-c2ccccc2)c(=S)c1C(C)=O	.	.	.	1	.	.
Cc1cc(/C=C(/C#N)c2cccc(F)c2)c(C)n1-c1cccnc1	-2.2	-5*	-0.3	1.6	555	186
C=CCn1c(NCc2ccc(N(C)C)cc2)nc2ccccc21	-0.33	-2.3*	-0.97	1.1	584	220
CNS(=O)(=O)c1cccc(C(=O)OCC(=O)c2cc(C)n(-c3ccc4c(c3)OCO4)c2C)c1	-0.97	-2.3*	-0.9	1.3	483	164*
CCC(C)(C)n1nnnc1C(c1cc2cc(OC)ccc2[nH]c1=O)N1CCc2ccccc21 (stereo not drawn)	-1.4	-16*	0.23	1.6	486	198
COc1ccc(OC)c(NC(=O)C(CC(=O)O)NCc2ccco2)c1 (stereo not drawn)	-0.54	0.064	-0.38	1.1	.	.
CCOc1ccccc1N1CCN(CC(O)COc2ccc3c(C)cc(=O)oc3c2)CC1 (stereo not drawn)	0.77	-1.5*	1.1	1.4	455*	264
NC(=S)c1cc2ccc(O)cc2oc1=O	.	.	.	0.8	.	.
Cc1ccc(-c2csc(N3CCC(NS(=O)(=O)c4ccc5c(c4)OCCO5)CC3)n2)cc1	-2	-0.32	2.5	1.2	.	.
CCn1c(SCC(=O)N2CCCc3ccccc32)nnc1-c1ccoc1C	1	.	.	.	.	.
Cc1ccc(S(=O)(=O)/N=S(/C)c2ccccc2)cc1 (stereo not drawn)	-0.96	.	.	1.1	.	.
CN(C)c1nc2c(c(=O)[nH]c(=O)n2C)n1Cc1ccccc1Br	0.65	-2.9*	0.18	0.9	678	242
COc1cccc(NC(=O)C(NCC2CCCCC2)c2ccccc2)c1 (stereo not drawn)	0.39	.	.	1.5	.	.
Cc1nc2c(C(=O)N3CCN(c4ccccn4)CC3)cnn2c(C)c1Cc1cccc(Cl)c1	-2.2	-2.3*	2.2	1.4	606	249
O=C(c1ccc(CSCc2ccccc2F)o1)N1CCN(c2ccc(N3CCOCC3)nn2)CC1	-0.27	-1.7*	-0.87	1.3	498*	172
CCOC(=O)C1CCCN(c2c(NCCCN(CC)c3cccc(C)c3)c(=O)c2=O)C1 (stereo not drawn)	1.1	-5.2*	-0.027	1	566	225
Cc1oc(-c2ccc(Cl)cc2)[n+]([O-])c1C	0.26	-1.6*	-0.88	1	527	233
O=C(CCS(=O)(=O)c1ccc(Br)s1)N1CCc2ccccc21	-0.45	0.33	0.82	1	.	.
O=c1cc(C(Cl)(Cl)Cl)oc2c1ccc1ccccc12	-0.28	.	.	0.8	.	.
Cc1cc(-c2ccc3c(c2)COc2c4ccccc4nn2-3)on1	0.028	.	.	.	.	.
CCN(CC(=O)NC1CCCCC1)S(=O)(=O)c1ccc(Cl)cc1	.	-3.2*	-0.44	0.9	680	228
C=CCOC(=O)Nc1ccc(Cl)cc1NC(=O)OCC=C	-1.7	-3.8*	2.1	1	674	272
SMILES	Cav32 inh	M1 antag	M1 agonist	PLAP act	M1 antag confirm	mGluR4 antag
CCCCCN(C(=O)NC(=O)Nn1cnnc1)S(C)(=O)=O	-1.1	-0.21	0.046	1	.	.
CC(=O)c1ccc(OCC(O)CN2C(C)(C)CC(O)CC2(C)C)cc1 (stereo not drawn)	0.19	-3.1*	0.087	1.2	622	243
CCCCP(=O)(CCCC)c1ccccc1C(=O)O	.	-3.7*	0.26	1.1	666	172
Cc1cccn2c(=O)c3cc(C(=O)NCCCN4CCCC4=O)n(C)c3nc12	-2.6	-3.1*	0.13	1.9	615*	198
CCOC(=O)c1[nH]c2ccccc2c1NC(=O)c1ccc(Br)o1	-4.4e-05	-0.73	2.3	.	.	.
Cn1c(=O)c2c(nc(SC3C(=O)CC(C)(C)CC3=O)n2C)n(C)c1=O	0.59	0.14	-0.43	1.1	.	.
CCOC(=O)N1CCN(C(=O)CN(c2ccccc2OC)S(=O)(=O)c2ccc(C)cc2)CC1	-0.23	-2.6*	0.014	1.2	621	250
CCn1nnnc1NCc1ccc(N2CCCC2)cc1	.	-17*	-1.2	0.8	503*	215
Cc1nnc(NC(=O)Cn2cnc3c2c(=O)n(C)c(=O)n3C)s1	0.32	.	.	.	.	.
COC(=O)c1[nH]c2cccc(OC)c2c1NC(=O)CCN1CC(C)CC(C)C1 (stereo not drawn)	-0.21	-3.4*	0.59	1.5	584	266
